Values joined by “and” are separate entries in the source; they are usually repeats but may differ in a detail not shown here. Equal values may be shown once. About 64,000 (15%) of roughly 420,000 compounds were called active. Inconclusive results (about 27%) are left out. The call rests on the fitted dose curve; in most records, active means well fitted inhibition curve with a large enough effect; inconclusive means small, poorly fitted or top-dose-only effect; inactive means flat fitted curve, though single readings scatter. A selection follows. Where a call stands in place of a potency, no number is given.
Potency means the concentration at half of the fitted maximal effect.

This experiment in a line: qHTS for Inhibitors of human tyrosyl-DNA phosphodiesterase 1 (TDP1): qHTS in cells in absence of CPT. Further: nearly all actives have a fitted effect of over 55% in size. The conditions noted are these: DT40 Tdp1-/- hTDP1 cells, no CPT, ATP luminescence, 48 h; activity change, negative = growth inhibition: at 46.2 µM (top of the series). A digest of the protocol: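 Stably hTDP1-transfected Tdp1-null chicken DT40 cells were treated with library compounds minus camptothecin and grown for at least 48 hr at 37 °C, after which cellular ATP was quantified by luminescence.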
A general note: In qHTS, concentration-response curves come from the screen itself.
As for `CNC(=O)c1nnc(Cc2ccc(Cl)cc2)o1`, the Potency entry is “inactive”.

In the case of `C[C@@H]1NS(=O)(=O)c2cc(Cl)ccc2O[C@@H]1c1ccccc1`, the Potency result is “inactive”.

Take `COc1cccc(NC(=O)c2nn(-c3ccc(OC)cc3OC)c(=O)c3ccccc23)c1`: the Potency result is “inactive”. The value for `COc1ccc(OCCCC(=O)OC(C)C(=O)Nc2ccccc2[N+](=O)[O-])cc1` (configuration not stated) was “inactive”. For `COC(=O)c1ccccc1NC(=O)CSc1nnnn1C` the value was “inactive”; for `CCOc1ccccc1NC(=O)Cn1nnc(C(=O)NCc2cccs2)c1N`, 130 nM (active) and 51.7 nM (active); for `COc1ccccc1NC(=O)C[n+]1ccccc1`, “inactive”. For `O=C(c1ccc(Cn2cc([N+](=O)[O-])cn2)o1)N1CCCC1` the value was “inactive”; for `Cc1ccc(C(=O)NNC(=O)CSc2nnc3ccccn23)cc1`, “inactive”; for `O=C(COC(=O)c1ccc2c(c1)OCCO2)NCc1ccccc1`, “inactive”. Take `CCN(CC)P(=O)(/C(Cl)=C\Nc1c(C)n(C)n(-c2ccccc2)c1=O)N(CC)CC`: the Potency result is “inactive”. For `O=C(NCc1ccccc1Cl)NC(=O)c1csc([N+](=O)[O-])c1` the value was “inactive”; for `CCc1cccc(OC2OC(CO)C(O)C(O)C2NC(C)=O)c1` (configuration not stated), “inactive”. For the compound `Cc1cc(C)cc(NC(=O)Cc2csc(C)n2)c1`, the Potency result is “inactive”.

Take `CCC(=O)c1c[nH]c(C(=O)NCC2CCCO2)c1` (configuration not stated): the Potency result is “inactive”. The value for `O=C(O)c1ccccc1-c1cccc2nncn12` was “inactive”. In the case of `CC1C(=O)NC(=O)C1c1ccccc1` (configuration not stated), the Potency entry was “inactive”. For `Cc1cc(C)cc(C(=O)NCC(=O)OCC(=O)N2CCCCC2)c1`, the Potency result is “inactive”. For `O=C1CCC(Cc2ccccc2)N1` (configuration not stated) the value was “inactive”; for `CC(C)Cn1c(CN(Cc2ccccc2)Cc2ccccc2)nc2c1c(=O)n(C)c(=O)n2C`, 14.6 µM (active); for `CCc1nc2c(OCC(N)=O)cccn2c1N(C)C(=O)c1ccc(OC)cc1`, “inactive”. For `COc1ccc(Cl)cc1NC(=O)CSc1nc(-c2cccs2)cc(C(F)(F)F)n1` the value was 20.6 µM (active); for `CCOc1ccc(S(=O)(=O)N2CCC(C(=O)NCC(=O)Nc3cccc(Cl)c3C)CC2)cc1`, “inactive”; for `Nc1ncnc2c1ncn2[C@@H]1O[C@H](CNS(=O)(=O)c2ccc(-c3ccno3)s2)[C@@H](O)[C@H]1O`, “inactive”. For `CC1(C)Cc2cccc(OCC(N)=O)c2O1` the value was “inactive”; for `O=C(CSc1nnc(-c2c[nH]c3ccccc23)o1)c1ccccc1`, “inactive”.

As for `O=c1[nH]c2ccccc2s1`, the Potency result was “inactive”. The value for `CCCNc1ncnc2sc(C)c(C)c12` was 13 µM (active); that for `CC(=O)c1sc(N)nc1C` was “inactive”. Regarding `COc1ccc(NC(=O)N2CCCC(c3nc(-c4ccc(F)cc4)no3)C2)cc1` (configuration not stated), the Potency result is “inactive”.

In the case of `CCCn1nc(C(=O)NNC(=O)CCOc2ccccc2OCC)c2ccccc2c1=O`, the Potency result was “inactive”. For `CC1(C)NC(=O)N(CC(=O)N2CCN(S(=O)(=O)c3ccccc3F)CC2)C1=O` the value was “inactive”; for `COc1ccc(NC(=O)C(CC(C)C)NC(=O)C2CCC(C)CC2)cc1` (configuration not stated), “inactive”; for `CC(C)=C1C2CCC1C1C(=O)N(NC(=O)c3ccco3)C(=O)C21` (configuration not stated), “inactive”.

With `CC(=O)OCc1cc(=O)n(C)c(=O)n1C`, the Potency entry is “inactive”.

For `COc1ccc(CC(=O)n2nc(-c3cccnc3)nc2N)cc1`, the Potency result was “inactive”. For `COc1ccc(CCNC(=O)CSc2nnc(-c3cccc(F)c3)o2)cc1OC` the value was “inactive”; for `COc1ccc(N2CC(C(=O)NCCN3C(=O)S/C(=C\c4cccnc4)C3=O)CC2=O)c(OC)c1` (configuration not stated), “inactive”; for `O=C(NCCCN1CCCCC1)c1ccc2c(c1)NC(=O)C(N1CCOCC1)S2` (configuration not stated), “inactive”. The value for `COC(=O)c1ccc(C2C(Oc3ccccc3C)C(=O)N2CCc2ccc(OC)c(OC)c2)cc1` (configuration not stated) was 14.6 µM (active); that for `COc1ccccc1-c1nnc(SCC(=O)Nc2cc(C)on2)o1` was “inactive”. For `Cc1cccc(N2CCN(C(=O)CCS(=O)(=O)c3ccc4c(c3)NC(=O)C(C)S4)CC2)c1C` (configuration not stated) the value was 25.9 µM (active); for `CCC(=O)Nc1ccc(C(=O)NNC(=O)c2ccc(Cl)cc2)cc1`, “inactive”; for `O=C(NCC(=O)N1CCCC(C(F)(F)F)C1)c1ccccc1F` (configuration not stated), “inactive”. Consider `Cc1n[nH]c(=O)c2c(NC(=O)CSc3cc(Cl)ccc3Cl)oc(C)c12`, for which the Potency entry is “inactive”.

Consider `CCOC(=O)c1ccc(NC(=O)CCS(=O)(=O)c2ccc(C)cc2)cc1`, for which the Potency is 20.6 µM (active).

`COC(=O)c1ccccc1NC(=O)CN(Cc1ccc(Cl)cc1)S(C)(=O)=O`: the Potency result is “inactive”. For `CCOCc1nnc(NC(=O)CCS(=O)(=O)Cc2ccccc2)s1` the value was 18.4 µM (active); for `COc1cc(C(=O)N2CCC(c3ccncc3)CC2)cc(OC)c1OC`, “inactive”. The value for `COC(=O)CN1C(C)=Nc2ccc(Br)cc2C1c1ccccc1` (configuration not stated) was “inactive”; that for `COc1ccc(S(=O)(=O)N2CCCC(C(=O)NCCCn3ccnc3)C2)cc1OC` (configuration not stated) was “inactive”. The value for `CN(Cc1ccc(F)cc1Cl)S(=O)(=O)c1cccs1` was “inactive”.

`Cc1ccccc1Nc1nc(-c2cccnc2)cs1`: the Potency entry was “inactive”. Turning to `Clc1ccc(-n2nnnc2-c2cnc(-c3ccccn3)nc2-c2cccs2)cc1`, the Potency is 5.17 µM (active). The value for `COc1cc2nc(SCC(=O)Nc3ccccc3F)n3nc(-c4ccccc4)nc3c2cc1OC` was “inactive”; that for `Cc1nc2sc(C(c3ccco3)N3CCOCC3)c(O)n2n1` (configuration not stated) was “inactive”. For `Cc1[nH]n(-c2ccccc2)c(=O)c1N=Nc1ccccc1C(=O)N1CCCCC1` the value was “inactive”; for `COc1ccccc1CCNC(=O)c1cnccn1`, “inactive”.

`CCCCCn1c(CCCNC(=O)c2ccccc2OC)nc2ccccc21`: the Potency was 18.4 µM (active). For `CCN1CCN(C(=O)CN(C)S(=O)(=O)c2ccc3ccccc3c2)CC1` the value was “inactive”. Consider `O=C(COC(=O)c1ccc(F)c(S(=O)(=O)N2CCOCC2)c1)NCc1ccc2c(c1)OCO2`, for which the Potency entry was “inactive”. The value for `CC(=O)Nc1cc(C(=O)O)ccc1S(=O)(=O)c1ccc(Cl)cc1` was “inactive”; that for `O=C(Nc1nnc(CCOCCOCCc2nnc(NC(=O)c3ccco3)s2)s1)c1ccco1` was “inactive”; that for `COc1ccc2nc(-c3ccccn3)ccc2c1` was 3.26 µM (active). The value for `COc1ccc(N/C=C(\C2OC(=O)c3ccccc32)[N+](=O)[O-])cc1` (configuration not stated) was 23.1 µM (active). Consider `CC(=O)N1c2ccc(S(=O)(=O)N3CCC(C(=O)N4CCN(c5ccccc5)CC4)CC3)cc2CC1C` (configuration not stated), for which the Potency was 20.6 µM (active).

On to `COC(=O)c1ccc(CN(c2ccccc2OC)S(=O)(=O)c2cccs2)o1`, for which the Potency was 23.1 µM (active).

(Values after PubChem BioAssay AID686978 (National Center for Advancing Translational Sciences (NCATS), 2013).)
